Experimental data: ChEMBL document CHEMBL4513216, “Probing the Open Global Health Chemical Diversity Library for Multistage-Active Starting Points for Next-Generation Antimalarials” (ACS Infect Dis, 2020)
The campaign covered roughly 65,000 compounds. About 2,100 (3.2%) showed an effect of 50% or more. The median lay at about -52%. What follows is part of a selection rich in strong results, with near analogues and random picks from the rest.

These compounds were tested on Plasmodium falciparum (assay: Screen against P. falciparum Asexual Blood Stage (ABS), at 5uM). Conditions: tested at 5 uM.
Format: functional, Dd2

SMILES | INHIBITION [%]
CSc1ccc(CNC(c2ccccc2)c2nccn2C)cc1 (configuration not stated) | -22.4
COc1nccnc1N1CCC(C(=O)O)(n2ccc(C(C)(C)C)n2)CC1 | -5.61
COCCNCc1cc2c(C)cc(C)cc2n2c(=O)n(C)nc12 | -43
CC(NCC(=O)NCC(=O)Nc1ccc(F)cc1)c1cccs1 (configuration not stated) | -69.5
Cc1cnn(C2CCCN(C(=O)c3ccccc3-n3cnnn3)C2)c1 (configuration not stated) | -52.2
CCn1nc(C)c(C(=O)N2CCC(Nc3ccc(C)nn3)CC2)c1C | -18.1
CC(=O)N1CCO[C@@H]2CN(S(=O)(=O)C3CC3)C[C@@H]2C1 | -114
CC(C)c1cc(NC(=O)c2ccc([S+]([O-])C(C)C)cc2)[nH]n1 (configuration not stated) | -172
COc1cccc(CN2CCCCC2c2n[nH]cc2-c2cc(C)no2)c1 (configuration not stated) | 35.3
Cc1nc(-c2ccc(Cl)cc2)n(CC(=O)NC(C)C)c(=O)c1CCO | -186
c1cnc2c(c1)cc(C1CCOCC1)n2CCN1CCOCC1 | -7.49
CCCNCc1cc2c(C)cc(C)cc2n2c(=O)n(C)nc12 | -36.8
O=C(CO)N1CCC(F)(F)C2(CCN(c3ccccc3)C2)C1 (configuration not stated) | -30.5
CC(C)(C(=O)NCC1CCN(Cc2ncc[nH]2)C1)c1ccccc1 (configuration not stated) | -15.4
CC1=C(c2ccc(Cl)cc2)S(=O)(=O)N=C1N1CCc2ccccc21 | -35.6
Cc1cccc(CN2CCCC3(Cc4ccccc4CNC3=O)C2)n1 (configuration not stated) | -31.3
Cc1cc(-c2nccs2)nc(C2CCN(Cc3cccs3)CC2)n1 | 16.1
O=C(c1ccco1)N1CCCC2(CCN(c3nncs3)C2)C1 (configuration not stated) | -157
O=C1[C@@H]2CC[C@@H](CN(c3ncnc4ccsc34)C2)N1CC1CC1 | -85.4
COc1ccc(OCCNCc2c(C)nn(C)c2N(C)C)cc1 | -64.9
NC(=O)c1cccnc1N1CCN(c2ncnc3c2CCNC3)CC1 | -103
O=C(Nc1nccs1)NC1CCN(Cc2ccccn2)CC1 | 63.7
CCSc1ncc(-c2cc(C3CCC3)nc(N)c2C#N)cn1 | -28.9

SMILES | INHIBITION [%]
Cc1cc(S(=O)(=O)N2CCCN3CCCC3C2)ccc1F (configuration not stated) | 69.1
Clc1ccc(CN2CCCCC2Cn2cncn2)c2ncccc12 (configuration not stated) | 17.8
COc1cccc(Cl)c1-c1cc(CN)ccc1F | 65.3
COc1ccc(-n2cccn2)cc1S(=O)(=O)N1C[C@H](C2CC2)[C@@H](N)C1 | 58.9
CSC1=Nc2c(cnn2-c2ccccc2)C2=NCCCN12 | 9.95
CCn1nnc2c1C(COCC(=O)N(C)C)CN(Cc1ccoc1)C2 (configuration not stated) | -97.7
COCCNC(=O)c1ccc2ccc(N(C)CC3CC3)n2c1 | 60.1
O[C@H]1CC[C@@H](Cc2cc(-c3ccc(F)cc3)on2)O[C@@H]1CNCC1CC1 | 63.5
CCc1nc(C)c(C(=O)N2C[C@@H](C(=O)O)[C@H](C3CC3)C2)s1 | -112
Cc1cccc(C)c1OCC(C)Nc1nc(N)nc2c1CCNC2 (configuration not stated) | 67
COC(=O)c1cccn1C1CCN(Cc2ccccc2)CC1 | -122
O=C(NCCN1CCC(c2cccs2)CC1)Nc1cccs1 | 64.2
CCc1nnc(Nc2cccc(C3CCN(C)CC3)n2)s1 | 6.83
CCOc1ccc(CN(CCC#N)CCN2CCOCC2)cc1OC | -99
COc1ccc2c(c1)sc(=NC(=O)CSCC(=O)Nc1nccs1)n2C | -52.2
CC(=O)N1CCCC1c1cccc(NCc2ccccc2F)n1 (configuration not stated) | -133
Cc1cc(CN(C)C(=O)Nc2ccccc2C)no1 | -85.5
N#Cc1ccsc1NC(=O)CN1CCOC(Cn2cccn2)C1 (configuration not stated) | -49.6
O=C1N(Cc2ccc(F)cc2)CCCC12CCN(C1CCSCC1)C2 (configuration not stated) | 9.56
CCc1noc(C2CCCCN2C(=O)c2cc(C)oc2C)n1 (configuration not stated) | -14.9
CN1CCCCC1C(=O)N1CCN(c2ccccc2C#N)CC1 (configuration not stated) | 11.5
CC(C)Cc1noc(CN(C)c2ncccn2)n1 | -64.8
Cc1noc(-c2ccnc(Oc3ccc(CN4CCCC4)cc3F)c2)n1 | -38.8

SMILES | INHIBITION [%]
CO[C@@H]1CCN(Cc2nccs2)C[C@@H]1Cc1ccccc1 | -9.75
CCN(CC)CC1CN(Cc2cccc(C#N)c2)Cc2nccn2C1 (configuration not stated) | -6.06
CC1(C(=O)NCCc2ccc(F)cc2)CCOCC1 | -16.2
CN1CCC(c2cccc(Cc3ccccc3)n2)CC1 | 3.76
O=c1ccc(-c2cccs2)nn1CN1CCN(c2ccccn2)CC1 | -115
CC(C)CN1C(=O)CCC12CCC(NC(=O)NCc1cccnc1)CC2 (configuration not stated) | -167
CCCc1cc(N2CCC(NCC3(O)CCN(C)CC3)CC2)nc(C)n1 | 51.2
Cc1nccn1CCC1CCCCN1Cc1ccncc1 (configuration not stated) | -88.5
Cc1ccc(CN2Cc3ccccc3OC3(CCC(CO)CC3)C2)s1 (configuration not stated) | -106
COc1ccc(-c2cccc3c2OC(CN)C3)cc1F (configuration not stated) | 62.6
CO[C@H]1CN(C(=O)c2ccc3oc(C)cc3c2)C[C@@]12CCCO2 | -39.5
CC(=O)NCc1nnc2n1CCN(Cc1cccs1)C2 | -56.1
O=C(NCc1nn(-c2ccccc2)c2c1CCC2)C1CC1 | -137
COCCNc1ncc(-c2cccc(OC)c2)c(-c2nccn2C)n1 | 69.3
COC(=O)[C@@H]1C[C@H](NC(=O)c2cc(=O)[nH]c3ccc(C)cc23)CN1C | 5.12
CN(C)c1ccc(CN(CCCn2ccnc2)Cc2c[nH]cn2)cc1 | 79.8
Nc1ncccc1C(=O)NCc1cccc(Cl)c1 | -96.4
Cc1noc(C2CCN(C(=O)c3ccc(C(F)(F)F)nc3)CC2)n1 | 57
CN(Cc1ccco1)C1CCC12CCN(C(=O)c1ccco1)CC2 (configuration not stated) | -9.15
Cc1ccc(-c2cn[nH]c2C2CCCN(c3cnccn3)C2)cc1 (configuration not stated) | -28
CC(C)CN1CCN(C(=O)CCn2cccn2)CC1 | 67.8
